Screens deposited in PubChem by National Center for Advancing Translational Sciences (NCATS).
SMN2 splice up: increases expression of the SMN2 splice variant; Potency, µM (titrated, usually from 46.1 µM), for inactives: at the highest dose activity change, positive = activation, hits mostly activators; HEK293 SMN2-luciferase splicing reporter, luminescence, 30-36 h; 210,000 compounds, 2.8% hits; note: % of control where 0% means no effect; nearly all actives have a fitted effect of over 55% in size
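HEK293 cells carry an SMN2 […]–luciferase reporter in which exon 7 inclusion puts luciferase in frame. Cells were plated 10-12 h before compound addition, then incubated 30-36 h at 37C. ONE-Glo luminescence was read; sodium butyrate at 4.5 mM final served as control.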
FLuc counter: counter-screen for miR-21 project: firefly luciferase inhibitors or activators | purified FLuc, Km substrates, luminescence inhibition | Potency, µM (top dose mostly 57.5 µM), for the others: top-dose activity change, negative = inhibition, hits mostly inhibitors | 360,000 compounds, 6.9% hits | AID 588342;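 note: plate controls were vehicle for no effect and reference inhibitor for full effect; nearly all actives have a fitted effect of over 55% in size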
Target sequence (P08659 whole entry, looked up): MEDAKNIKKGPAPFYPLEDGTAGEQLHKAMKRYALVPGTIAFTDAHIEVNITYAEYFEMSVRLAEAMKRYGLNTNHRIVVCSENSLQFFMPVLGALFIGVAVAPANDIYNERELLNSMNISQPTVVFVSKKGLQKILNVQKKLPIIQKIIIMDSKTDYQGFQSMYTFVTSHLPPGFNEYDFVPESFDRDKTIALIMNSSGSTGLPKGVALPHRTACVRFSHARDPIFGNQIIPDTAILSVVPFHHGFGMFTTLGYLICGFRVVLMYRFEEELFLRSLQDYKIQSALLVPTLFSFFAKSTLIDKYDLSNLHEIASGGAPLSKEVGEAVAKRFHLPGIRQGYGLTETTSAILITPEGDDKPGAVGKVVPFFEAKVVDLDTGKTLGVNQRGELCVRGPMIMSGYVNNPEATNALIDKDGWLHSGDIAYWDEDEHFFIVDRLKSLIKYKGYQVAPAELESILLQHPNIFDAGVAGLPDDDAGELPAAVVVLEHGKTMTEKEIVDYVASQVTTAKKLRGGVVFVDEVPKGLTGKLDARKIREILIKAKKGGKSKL
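Biochemical qHTS of compounds, final roughly 60 µM downward over six points, against 10 nM purified firefly luciferase using Km concentrations of substrates (10 uM D-luciferin, 10 uM ATP) in Tris acetate pH 7.5 buffer; luminescence output.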
NPC1 prom act: activates the NPC1 promoter | Potency, µM (top dose mostly 9.22 µM), without a hit: at the top dose activation, most hits filed as activators | Huh7 NPC1 promoter luciferase reporter, 24 h | 320,000 compounds, 2.4% hits | AID 485313; note: % of control where 0% means no effect; nearly all actives have a fitted effect of over 60% in size
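Luciferase expression driven by the NPC1 promoter was measured in stably transfected Huh7 cells after a 24 h compound incubation, using a luciferase reagent and a luminescence read.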
ELG1 genotox: inducers of genotoxicity in HEK293T ELG1-luciferase cells. 330,000 compounds, 1.3% hits. HEK293T ELG1-luciferase reporter, luminescence, 16 h. Potency, µM (highest dose often 46 µM), for the others: top-dose activity change, positive = activation, hits mostly activators; note: % of control where 0% means no effect; nearly all actives have a fitted effect of over 60% in size
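16 hr compound incubation (37 °C, 5% CO2) of HEK293T cells carrying luciferase-tagged ELG1; luciferase then measured by ONE-Glo luminescence after 30 min at RT.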
Rab9 promoter act: Rab9 promoter activation; 320,000 compounds, 2.8% hits; Potency, µM (series often up to 9.22 µM), for inactives: at the top dose activation, negative = inhibition, actives largely listed as activators; AID 485297; Huh7 Rab9 promoter-luciferase reporter, luminescence, 24 h; note: % of control where 0% means no effect; nearly all actives have a fitted effect of over 60% in size
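Luminescence from Amplite-detected luciferase (10 minutes, ambient) reports Rab9 promoter activation. Before that, stable Rab9-luciferase Huh7 cells (1500/well, reduced-serum OP-MEM I plus 10% FBS) were exposed to compound for 24 hours at 37C.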
p53 reactivation: restores transcriptional activity of mutant p53. H1299 p53-A138V BP100-luciferase reporter, luminescence, 24 h. Potency, µM (titrated, usually from 92.2 µM), inactives show at the top dose activity change, positive = activation, hits mostly activators. 320,000 compounds, 0.063% hits; note: % of control where 0% means no effect; nearly all actives have a fitted effect of over 45% in size
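p53-null H1299 cells stably carrying temperature-sensitive p53-A138V and a BP100-luciferase reporter were pinned with compounds (4-point, 1:5 series) and held 24 hrs at 37 deg C. Luminescence was read 10 min after detection reagent.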
Numbers without * were called inactive; ? = inconclusive; . = no result given; [ ] = dose if it differs, or a comment. A selection: hits, their analogues and other compounds. The true share with any hit is near 7.4%. Calls come from the whole dose curve; as a rule, active = well fitted curve in the direction sought with a large enough effect; inconclusive = small, poorly fitted or top-dose-only effect, or another doubt; inactive = no such curve, though single readings can be large; an effect the other way counts as inactive or inconclusive. Potency is the fitted concentration of half-maximal effect.

SMILES	SMN2 splice up	FLuc counter	NPC1 prom act	ELG1 genotox	Rab9 promoter act	p53 reactivation
CCc1ccc(NC(=O)CN2CCCN(S(=O)(=O)c3ccc(F)cc3)CC2)cc1	.	2%	1%	-14%	3%	-5%
CCCc1cc(C(=O)Nc2cc(C)ccc2O)no1	.	2.7µM*	27%	15µM*	-19%	?
CC(NC(=O)CNC(=O)c1ccc2c(c1)OCO2)c1ccc(S(N)(=O)=O)cc1 (stereo not given)	.	3%	-3%	2%	3%	0%
COc1ccc(OC)c2sc(N3CCN(C(=O)c4ccc([N+](=O)[O-])s4)CC3)nc12	.	-5%	10%	-13%	14%	-3%
CCOc1ccc2nc(NC(=O)CSc3nc(-c4ccccc4)c(C#N)c(=O)[nH]3)sc2c1	.	17µM*	0%	11%	2%	21%
CCOc1ccc(N=CNc2ccc(OCC)cc2)cc1	.	?	12%	-1%	-5%	-3%
COc1ccccc1Nc1nc(-c2cccc([N+](=O)[O-])c2)cs1	.	?	27%	10%	?	8%
S=C(c1ccc(-c2ccc(Cl)cc2)o1)N1CCCCC1	5µM*	1.1µM*	1.3µM*	2.6µM*	1.4µM*	?
COc1ccc(/C(N)=N/OC(=O)c2ccc([N+](=O)[O-])c(C)c2)cc1OC	-10%	?	-3%	-4%	-2%	10%
Fc1ccc(-c2nc3c(Cl)cc(C(F)(F)F)cn3c2Cl)cc1	18µM*	?	-1%	16µM*	0%	?
O=c1[nH]c(SCc2cccc([N+](=O)[O-])c2)nc2nc[nH]c12	0%[9.22 µM]	.	.	.	.	.
CC(=O)Nc1ccc(-c2nnc3n(CC(C)C)c(=O)c4ccccc4n23)cc1	.	-11%	.	.	.	.
O=C(CCn1ccc2cc(S(=O)(=O)N3CCCC3)ccc21)NCc1ccccc1Cl	.	-8%	.	.	.	.
Cc1ccc(NC(=O)CCc2c(C)nn(-c3ccc(N4CCOCC4)nn3)c2C)cc1F	.	13µM*	?	12%	?	2%
COc1cccc(NC(=O)Nc2ccc3snnc3c2)c1	19%	17µM*	.	.	.	.
Brc1ccc(-c2nc(-c3cccnc3)no2)o1	?	17µM*	4µM*	?	2.8µM*	?
CC1=NC(=O)C(N=Nc2cccc(O)c2)N1c1ccccc1 (stereo not given)	-11%	6.7µM*	-6%	15µM*	7%	?
COc1cc(OC)c(Nc2c3c(nc4nc(-c5cccs5)nn24)CCCC3)cc1Cl	.	24µM*	.	.	.	.
Cc1ccccc1CSc1cn(CC(=O)N2CCCCC2)c2ccccc12	.	-19%	.	.	.	.
COc1ccc(C(=O)c2ccsc2N)cc1	.	17µM*	3.5µM*	?	?	16%
COc1c(C)cc(Br)cc1C(=O)NC(=S)Nc1ccc(Cl)c(C(=O)O)c1	.	24µM*	15%	10%	20%	-1%
Cc1ccc(/C=c2/sc3nnc(-c4ccccc4Cl)n3c2=O)o1	13%	15µM*	1%	-3%	0%	8%
O=C(N/N=C/c1ccc2cccc(OCc3ccccc3)c2n1)c1ccc(Cl)cc1	-4%	6.7µM*	6%	-10%	4%	-3%
Nc1nnc(SCC(=O)Nc2ccc3c(c2)OCCO3)s1	-52%	19µM*	19%	?	3%	21%
CC(C)(C)CC(C)(C)c1ccc(OCC(=O)Nc2ccc(S(=O)(=O)Nc3ncccn3)cc2)cc1	1%	-12%	.	.	.	.
SMILES	SMN2 splice up	FLuc counter	NPC1 prom act	ELG1 genotox	Rab9 promoter act	p53 reactivation
CCCc1[nH]n(-c2nc3ccccc3s2)c(=O)c1C=NCC1CCCO1 (stereo not given)	-7%	-18%	6%	2%	14%	?
COc1cc([N+](=O)[O-])ccc1NC(=O)Nc1ccc2c(c1)OCCO2	8%	6.7µM*	5%	3%	?	-4%
CC(C)(C)c1ccc(OCC(=O)NNC(=S)NC(=O)c2ccco2)c(Br)c1	.	9.5µM*	-4%	1%	3%	-12%
N#Cc1ccc(/C=N/NC(=O)c2cc(-c3cccs3)nc3ccccc23)cc1	7%	6.7µM*	-16%	2%	-6%	20%
Cc1ccc(-n2cccc2/C=C2/C(=N)N3C(=NC2=O)SN=C3S(C)(=O)=O)cc1	-15%	19µM*	-1%	0%	2%	1%
O=C(c1ccc2c(c1)N(Cc1cccc(Cl)c1)C(=O)c1ccccc1S2)N1CCOCC1	.	-3%	.	.	.	.
COc1cc(C)ccc1OCc1cc(C(=O)N2C[C@H]3CC[C@H]2C3)no1	.	-19%	3%	4%	0%	9%
